In all, about 290,000 compounds went through this assay and about 890 (0.31%) were called active. Cut-off read from the data, not from the text of the source: active = inhibition mostly above about 52% (no sharp cut-off); inactive = mostly below about 76%. Only a selection was taken, and actives are over-represented in it overall.
Assay: cell-free HIV fusion peptide-binding blockers – biochemical, uHTS, fluorescence dequenching, primary screen (AID 1986)
Details: 30 min, stronger effect = higher value
[1] = measured here: repeat confirmation average inhibition, at 18.6 µM

SMILES | inhibition (at 20 µM) | inhibition [1]
Cn1nc(C(F)(F)F)cc1-c1ccc(/C=C(\C#N)C(=O)c2ccccc2)s1 | 92% (active) | 179%
O=[N+]([O-])c1ccc(/C=C/C2=NN(c3ccccc3)C(c3ccco3)C2)cc1 (stereo unspecified) | 35% (inactive) | 
C/C(=N\NC(=O)CN(c1ccc(Oc2ccccc2)cc1)S(C)(=O)=O)C(C)(C)C | -0.5% (inactive) | 
O=C(CC1Nc2cccc3cccc(c23)NC1=O)Nc1ccccc1 (stereo unspecified) | 57.7% (active) | 
COc1cc(/C=C2\SC(=O)NC2=O)ccc1Oc1ccc([N+](=O)[O-])cn1 | 13.1% (inactive) | 
Cc1csc(NC(=O)/C=C/c2ccc(C)o2)n1 | 8.7% (inactive) | 
Cc1ccc(N=Cc2sc(O)c3ccccc23)cc1 | 101% (active) | 104%
CCOc1ccccc1N1CC(C(=O)Nc2ccccc2N2CCOCC2)CC1=O (stereo unspecified) | -1.3% (inactive) | 
O=C(O)c1ccccc1-c1ccc(/C=c2\sc3nc4cc(Br)cnc4n3c2=O)o1 | 56.9% (inactive) | 28.9%
Cc1ccccc1NC(=O)c1c(C)[nH]c(=S)c(C#N)c1-c1ccco1 | 66.5% (active) | 
O=C(Nc1cccc(-c2cn3ccccc3n2)c1)c1cnccn1 | -0.3% (inactive) | 
Cc1[nH]c2ccccc2c1C(=O)C(=O)NCCc1c[nH]c2ccccc12 | 0.7% (inactive) | 
COc1cc(N2CCCC2)c(OC)cc1/C=C(/C#N)c1cccc(F)c1 | 57.2% (active) | 
COCCCN(C(=O)c1ccco1)c1nc(-c2ccc(OC)cc2)cs1 | 2.9% (inactive) | 
CCCCNC(=O)Oc1c(Br)cc2sc(=O)oc2c1Br | 54.3% (active) | 
COc1ccc(N=C2NC(=O)/C(=C/c3ccco3)S2)cc1 | 9.7% (inactive) | 
Cc1ccc2nc(/C(C#N)=C\c3ccc(N4CCOCC4)o3)[nH]c2c1 | 28% (inactive) | 
CCOc1ccccc1N(CC(=O)NCCc1ccccc1)C(=O)CCC(=O)Nc1ccccn1 | 0% (inactive) | 
CN=C(Nc1ccc(C(=O)OC)s1)c1ccc(Cl)cc1 | 0.5% (inactive) | 
CSc1cccc(NC(=O)CCCOc2ccccc2)c1 | -0.1% (inactive) | 
CS(=O)(=O)C1=NSC2=NC(=O)/C(=C\c3ccc(OC(=O)c4ccco4)cc3)C(=N)N21 | 47.4% (inactive) | 
O=C(NC1CCCCC1)Oc1cc2oc(=O)sc2cc1Br | -1.5% (inactive) | 
CCN1CCN(Cc2c(O)ccc3c2O/C(=C\C=C\c2ccccc2OC)C3=O)CC1 | 149% (inactive) | 
O=C(c1cscn1)N1CCCC(N2CCN(c3ccc(F)cc3)CC2)C1 (stereo unspecified) | -1.2% (inactive) | 

SMILES | inhibition (at 20 µM) | inhibition [1]
C(=N\Nc1nc(N2CCCC2)nc(N2CCCC2)n1)/c1ccncc1 | -0.1% (inactive) | 
CCCCCCCCCCCCCCCC[n+]1ccc(C(N)=O)cc1 | -14.2% (inactive) | 
COC/C=C/C1=CC2=CC(=O)C(C)(OC(=O)C3CCCC3)C(=O)C2=CO1 (stereo unspecified) | 35.3% (inactive) | 
CCOC(=O)c1c(-c2ccc(C)cc2)csc1NC(=O)/C(C#N)=C/c1ccc(O)c(OC)c1 | 95% (inactive) | 7.7%
Oc1c(Br)cc(/C=N/n2c(-c3ccccc3)n[nH]c2=S)c(O)c1Br | 53.2% (active) | 
CCN1CCN(c2cc(N3CCN(C(=O)c4ccco4)CC3)c3c4c(onc24)-c2ccccc2C3=O)CC1 | 10.6% (inactive) | 
CN1CC=C2C(C#N)=C(N)C(C#N)(C#N)[C@H](c3cccc(Cl)c3)C2C1 (stereo partly specified) | 25.6% (inactive) | 
COc1ccc(CN2C(=O)/C(=C/c3ccc(-c4ccc(Cl)c(C(=O)O)c4)o3)SC2=S)cc1 | 139% (inactive) | 
COC(=O)c1sc2ccccc2c1NC(=O)c1ccc(S(=O)(=O)N2CC(C)CC(C)C2)cc1 (stereo unspecified) | -1.5% (inactive) | 
CC(C)N(C(=O)Cn1cc(S(=O)(=O)CC(=O)NC2CCCCC2)c2ccccc21)C(C)C | -0.7% (inactive) | 
CS(=O)(=O)C1=NN2C(=N)/C(=C\c3ccc(OCCOc4ccccc4)cc3)C(=O)N=C2S1 | 80.6% (active) | 
CCOc1ccc(-c2nn(-c3ccccc3)cc2/C=C2\SC(=S)N(Cc3ccco3)C2=O)cc1 | 17.3% (inactive) | 
CCCN(CCC)Cc1cc2ccccc2c2c1COC2 | 1.9% (inactive) | 
COc1cc(/C=C2\SC(=Nc3ccc(O)cc3)NC2=O)cc(OC)c1O | -2.7% (inactive) | 
CC(C)(C)OC(=O)N1CCC(c2c(C(=O)NC3CC3)cnn2-c2ccc(Cl)cc2)CC1 | 3.6% (inactive) | 
Cc1cccc(C)c1Nc1nnc(SCC(=O)c2ccc3c(c2)NC(=O)CO3)s1 | 0.2% (inactive) | 
CC1CCCN(C2(O)C(=O)Nc3ccc(Cl)cc32)C1 (stereo unspecified) | -0.9% (inactive) | 
COc1cc(/C=C2/C(=N)N3N=C(C(C)C)SC3=NC2=O)ccc1OS(=O)(=O)c1ccccc1 | 22.3% (inactive) | 
O=C1NC(=Nc2ccc(O)cc2)S/C1=C\C=C\c1ccco1 | 41.3% (inactive) | 
COCCCn1c(=O)/c(=C\c2ccccc2OC(C)C)s/c1=C(/C#N)C(=O)Nc1ccc(C(=O)O)cc1 | 77.3% (active) | 
Cc1ccc(-n2cccc2/C=C2\C(=N)N3N=C(C(C)C)SC3=NC2=O)cc1 | 49.5% (inactive) | 
Cc1cc(-c2ccccc2)nc(SCc2ccc(C(=O)O)o2)n1 | 1.6% (inactive) | 
CC(C)c1ccc(NC(=O)CCNS(=O)(=O)c2ccc3[nH]c(=O)oc3c2)cc1 | 2.1% (inactive) | 
CCOc1ccc(N(C(=O)c2snc(C(N)=O)c2N)C(CC)C(=O)NC2CCCC2)cc1 (stereo unspecified) | 1.8% (inactive) | 

SMILES | inhibition (at 20 µM) | inhibition [1]
Cc1ccc(S(=O)(=O)Nc2nc(-c3ccccc3)cs2)cc1 | 6.9% (inactive) | 
CCC(C)N1C(=O)/C(=C/c2c(NCCCOC(C)C)nc3c(C)cccn3c2=O)SC1=S (stereo unspecified) | 75.6% (active) | 144%
COc1cc(/C=C2\C(=N)N3N=C(S(C)(=O)=O)SC3=NC2=O)ccc1OS(=O)(=O)c1ccc(C)cc1 | 76.5% (active) | 
CSc1ccc(CNCc2ccc3c(c2)OCO3)cc1 | 3.5% (inactive) | 
COc1ccc(/C=C(\C#N)C(=O)c2c(C)[nH]c3ccccc23)cc1OC | -1.1% (inactive) | 
CC(C)CC(C(=O)O)N1C(=O)C2C3c4ccccc4C(c4ccccc43)[C@@H]2C1=O (stereo partly specified) | -0.8% (inactive) | 
COc1ccc2c(Cl)c(C(=O)NN)sc2c1 | 1.3% (inactive) | 
O=C(CN1CCN(c2ccccc2)CC1)N1CCc2[nH]c3ccccc3c2C1 | 2% (inactive) | 
CCOC(=O)c1cccc(NC(=O)CCn2nc(C)c(S(=O)(=O)N3CCCCC3)c2C)c1 | -0.9% (inactive) | 
COc1ccccc1CN(C)C(=O)CNC(=O)c1cccc(Cl)c1 | 0.2% (inactive) | 
CCN1/C(=C\C=C(C(C)=O)C(C)=O)Sc2ccccc21 | 148% (inactive) | 
CC12CC3CC(C)(C1)CC(C(=O)NC1=NCCS1)(C3)C2 | -1.5% (inactive) | 
COc1cccc(NC(=O)Cn2nnc(C(=O)Nc3cc(Cl)ccc3OC)c2N)c1 | 1.3% (inactive) | 
Cc1cc[n+](-c2[nH]c(=O)sc2/C=N/N=C(\[O-])c2ccccc2)cc1 | 10.5% (inactive) | 
COc1ccccc1NC(=O)CSc1nnc(Cn2c(=O)sc3ccccc32)n1C | 0.2% (inactive) | 
COc1c2ccccc2c(OC)c2ccccc12 | 1.5% (inactive) | 
CCCC(=O)n1nc(-c2ccccc2)nc1SC | 3.2% (inactive) | 
Cc1cccc(N=Nc2c(O)[nH]c3ccc(F)cc23)c1 | 95% (active) | 136%
Cn1c(CCN2CCCCC2)nc2cc(NC(=O)NC3CCCCC3)ccc21 | 53.5% (inactive) | 1.9%
CCCC1Nc2ccc(C(=O)O)cc2C2C=CCC12 (stereo unspecified) | 49.7% (inactive) | 
Cc1c(C(=O)N(Cc2nccn2C)C(C)C)oc2c(F)cccc12 | -1% (inactive) | 
Cc1cc(OCC(=O)NC(Cc2ccc(Cl)cc2)C(=O)O)c2c(C)cc(=O)oc2c1 (stereo unspecified) | 4.4% (inactive) | 
N#C/C(=C\c1ccc(-c2ccc([N+](=O)[O-])cc2)o1)C(=O)Nc1nc(-c2cccs2)cs1 | -1.7% (inactive) | 
O=C(/C=C/c1ccco1)Nc1cccnc1Cl | 7.4% (inactive) | 

SMILES | inhibition (at 20 µM) | inhibition [1]
C[n+]1ccc(/C=C/c2ccccc2O)c2ccccc21 | 1.2% (inactive) | 
CCOC(=O)C1CCN(C(=O)c2cc3cc4ccc(OC)cc4nc3o2)CC1 | -0.9% (inactive) | 
CCCCCCc1cc2cc(-c3nnc(-c4ccccc4O)o3)c(=O)oc2cc1O | 65.1% (inactive) | 47.7%
COCCCn1c(=O)/c(=C\c2cccc(OC)c2OC)s/c1=C(/C#N)C(=O)Nc1ccc(C(=O)O)cc1 | 54.1% (inactive) | 33.7%
COc1cc(/C=C2/C(=N)N3C(=NC2=O)SN=C3S(C)(=O)=O)ccc1OC(=O)c1ccco1 | 58.3% (inactive) | 49.7%
O=C1/C(=C/c2cccnc2)Sc2ccccc21 | 9.2% (inactive) | 
CCSC1=N/C(=C\C=C2/Oc3ccccc3N2CC)C(=O)S1 | 109% (active) | 63%
COc1ccccc1NC(=O)c1ccc(-c2nn(C)c(=O)c3ccccc23)cc1 | 0.7% (inactive) | 
COc1cc(/C=C(\C#N)C(=O)c2c(C)[nH]c3ccccc23)cc(OC)c1OC | -1.7% (inactive) | 
Cc1ccc(CN(C(=O)c2ccccc2[N+](=O)[O-])C2CCS(=O)(=O)C2)o1 (stereo unspecified) | 0.4% (inactive) | 
O=C1Nc2ccccc2Oc2cc([N+](=O)[O-])cc(Oc3ccccc3)c21 | 59.7% (active) | 
COc1ccccc1NC(=S)N=Nc1c(O)[nH]c2ccc(Br)cc12 | -1.3% (inactive) | 
COc1ccc(CNCCCC(=O)Nc2c(Cl)ccc(C)c2Cl)cc1OC | -0.3% (inactive) | 
CCC(C(=O)OCCOCCN(CC)CC)c1ccccc1 (stereo unspecified) | -1.7% (inactive) | 
COc1cc(N2CCCC2)c(OC)cc1/C=c1/sc2nc3ccccc3n2c1=O | -3.3% (inactive) | 
COC(=O)N=Nc1c(O)[nH]c2ccc(Br)cc12 | -0.3% (inactive) | 
O=C(CCCN1C(=O)/C(=C/c2ccco2)SC1=S)Nc1ccccc1C(=O)O | 67.2% (inactive) | 29.8%
O=C(Cc1cccs1)N/N=C/C=C\c1ccco1 | 69.7% (active) | 
COc1ccc(N=C2NC(=O)CS2)c([N+](=O)[O-])c1 | -1.1% (inactive) | 
CSC1=NSC2=NC(=O)/C(=C/c3coc4ccccc4c3=O)C(=N)N12 | 91.2% (active) | 
Cc1cc(NC(=O)OC2CCCCC2)ccc1[N+](=O)[O-] | -1.3% (inactive) | 
N#C/C(=C/c1ccc(-c2ccccc2)o1)c1nc(-c2cccs2)cs1 | 62.6% (active) | 

Source: PubChem BioAssay AID1986 (Sanford-Burnham Center for Chemical Genomics, 2009)
